Inconclusive results are not listed. Values without a mark were called inactive. Calls of active or inactive are those of the source. Calls follow the shape of the dose curve; as a rule, active = well fitted curve in the direction sought with a large enough effect; inconclusive = small, poorly fitted or top-dose-only effect, or another doubt; inactive = no such curve, though single readings can be large or run the other way.
% is scaled to controls: 0 for no effect and ±100 for the full control effect; potency is read from the fitted curve at half-maximal effect.

This assay in a line: qHTS for Inhibitors of the vitamin D receptor (VDR): Hit Validation using a Texas Red Assay (AID 602201). The note with it: VDR coregulator binding, Texas Red fluorescence polarization, agonist-bound VDR ligand-binding domain; series mostly up to 57.1 µM; activity, negative = inhibition: at the top concentration. The essentials: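 Fluorescence polarization (Ex 595/Em 615 nm) of Texas Red (7 nM) with 1.5 uM VDR-LBD and LG19078 (final concentrations). Compounds were incubated for 2 hours at room temperature.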
As to `O=C(/C=C/c1cccnc1)c1ccc([N+](=O)[O-])cc1`, the Potency was 3.16 µM (active).

`Cc1ccc(NC(=O)C2=C(c3ccccc3)S(=O)(=O)CCS2(=O)=O)cc1`: the Potency is 10 µM (active). On the same count and under the same terms, in the case of `CC(C)(C)c1cc(=O)n(-c2ccccc2)[nH]1` it was 12.6 µM (active). With `Cc1nc2c3cc(F)ccc3n(Cc3ccccc3)c2s1`, the “activity, negative = inhibition” value was -12.9%. With `Cc1oc2c(c1C(=O)c1ccc(Cl)cc1)C(=O)C(=O)c1ccccc1-2`, the Potency is 3.98 µM (active). On the same count and under the same terms, in the case of `Oc1cc2c(cc1C(c1ccc(Cl)c(Cl)c1)N1CCCC1)OCO2` (stereo not given) it was 8.91 µM (active); in that of `CC1=NNC(=O)/C1=C\c1cn(-c2ccccc2)nc1-c1ccccc1`, 3.16 µM (active); in that of `Cc1ccc(CSC2=NS(=O)(=O)c3ccccc32)cc1`, 7.94 µM (active). As to `O=c1[nH]c(/C=C/c2ccc(Cl)cc2Cl)c([N+](=O)[O-])c(=O)[nH]1`, the “activity, negative = inhibition” value is 28.6%. Consider `CC1(C)CC(=O)C(C(C2=C(O)CC(C)(C)CC2=O)c2ccc(O)c([N+](=O)[O-])c2)=C(O)C1`, for which the “activity, negative = inhibition” value was -18.9%. For `O=C(Nc1nnc(COc2ccc(Cl)cc2)s1)c1ccco1`, the “activity, negative = inhibition” value is -12.3%. In the case of `CCOC(=O)c1ccc(S(=O)(=O)Nc2cc(S(=O)(=O)N3CCOCC3)ccc2O)cc1`, the “activity, negative = inhibition” value is -22.6%. Consider `FC(F)(F)c1cccc(Sc2nc(-c3ccccc3)nnc2C(F)(F)F)c1`, for which the “activity, negative = inhibition” value was -16.9%. As to `CCC(C)(C)n1nnnc1C(c1ccc(O)c(OC)c1)N1CCc2ccccc2C1` (stereo not given), the Potency was 25.1 µM (active).

On to `COC(=O)c1cc(=O)n(Cc2ccco2)c(=Nc2ccc(F)c(Cl)c2)s1`, for which the Potency was 10 µM (active). In the case of `O=S(=O)(/C(=C/c1ccc(C(F)(F)F)cc1)c1nc2ccccc2[nH]1)c1ccccc1`, the “activity, negative = inhibition” value was -7.1%. Regarding `CCOC(=O)/C(=C\c1cccc(O)c1)c1nc2sc(C)c(C)c2c(=O)[nH]1`, the “activity, negative = inhibition” value is -7.53%. The same measure, in the same setting: the same measure for `O=C1ON=C(c2ccccc2)/C1=C/c1ccc(O)cc1`: -14.3%. On to `Cc1ccc(S(=O)(=O)CCC(=O)c2cccc([N+](=O)[O-])c2)cc1`, for which the Potency is 3.55 µM (active).

For the molecule `Cc1cc(Br)cc2c1N(Cc1ccccc1OC(C)C)C(=O)C2=O`, the Potency was 11.2 µM (active). Consider `CCOc1ccc(/C=C/C(=O)c2c(O)cc(C)oc2=O)cc1`, for which the Potency was 25.1 µM (active). Turning to `COc1ccc(/C=C2/C(=O)N(c3ccccc3)N=C2C)cc1Br`, the “activity, negative = inhibition” value is -7.66%.

For the molecule `CC(=O)C1=C(c2ccc(Br)cc2)C(=O)c2ccccc2C1=O`, the Potency was 3.55 µM (active). For the molecule `c1ccc(CCc2nn3c(Cn4cnc5ccccc54)nnc3s2)cc1`, the Potency is 28.2 µM (active). On the same count and under the same terms, the same measure for `CN(C)c1ccc(C=Nc2ccc(N(C)C)cc2)cc1`: 17.8 µM (active). For the molecule `Cc1ccc(S(=O)(=O)Oc2ccc(/C=C3\C(=N)N4N=C(S(C)(=O)=O)SC4=NC3=O)cc2)cc1`, the “activity, negative = inhibition” value is 47.3%. On to `O=C(Oc1ccccc1/C=C\C(=O)c1cc2ccccc2o1)c1ccccc1`, for which the Potency is 8.91 µM (active). `O=S(=O)(/N=C(\Sc1ccc(Cl)cc1)c1ccccc1)c1ccccc1`: the Potency is 35.5 µM (active). On to `CCOC(=O)/C(C#N)=C1/C(=O)N(Cc2ccccc2)c2ccccc21`, for which the “activity, negative = inhibition” value is -16.8%. Regarding `Cn1c(/C(C#N)=C/c2ccc(C(F)(F)F)cc2)nc2ccccc21`, the Potency was 14.1 µM (active). As for `CC(C)c1nnc(NC(=O)CCS(=O)(=O)c2nc(-c3cccs3)cc(C(F)(F)F)n2)s1`, the “activity, negative = inhibition” value was -16.8%.

With `Cc1cccc2c1N(CCCOc1ccccc1)C(=O)C2=O`, the “activity, negative = inhibition” value is -7.87%.

As for `COc1cccc(C(=O)Oc2ccccc2/C=C\C(=O)c2cc3ccccc3o2)c1`, the Potency was 3.16 µM (active). For `Cc1ccc(NN2C(=O)C=C(c3ccccc3)C2=O)cc1`, the “activity, negative = inhibition” value is -16.9%. For the molecule `C#CCOc1c(Cl)cc(/C=C2/C(=O)ON=C2C)cc1OCC`, the Potency is 15.8 µM (active). For the molecule `Cc1cc2nc3ccc(N(C)C)cc3nc2cc1N`, the Potency is 3.55 µM (active). In the case of `NC(=O)COc1ccc(/C=C2\C(=O)ON=C2c2ccccc2)cc1`, the Potency was 25.1 µM (active). Take `CCn1c(CSc2nnc(-c3ccncc3)n2CCOC)nc2cc(C(=O)O)ccc21`: the Potency is 15.8 µM (active).

Take `Cc1cccc2c1N(Cc1ccccc1OCCC(C)C)C(=O)C2=O`: the Potency is 12.6 µM (active).

Take `COc1ccc(C(Nc2cc(C)ccn2)c2ccc3ccc(C)nc3c2O)cc1` (stereo not given): the Potency is 14.1 µM (active).

Source of the values: PubChem BioAssay (NCATS).
